Rows were chosen to be rich in hits. Some 7.8% of all compounds tested hit in one or more screens of this group.
MITF inh – MITF inhibition. TRPM1 promoter luciferase, luminescence, 24 h. inhibition, % (no concentration beside the values). 37,000 tested, 0.28% active. AID 2240; in the data active = inhibition above about 85%; inconclusive = no clear call, values can overlap the other calls; inactive = below about 68%;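 note: human melanocyte line stably carrying TRPM1 promoter luciferase reporter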
NOMO-1 viab – STK33 inhibitor candidate reducing NOMO-1 cell viability | 37,000 tested, 7.5% active | inhibition, % (test concentration not listed) | NOMO-1 AML viability, CellTiter-Glo luminescence, 72 h; in the data active = inhibition above about 80%; inconclusive = no clear call, values can overlap the other calls
Shh pathway inh – blocks Sonic Hedgehog signaling; AID 2313; Shh-LIGHT2 Gli-luciferase reporter, 30 h; 22,000 tested, 2.1% active; inhibition, % (concentration not given with the values);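 active = mean inhibition across valid replicates above about 65%, limit read from the data; inconclusive = mean under the limit, yet half or more replicates past it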;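 note: pathway switched on by Shh-conditioned medium diluted 1 in 25 in low serum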
An asterisk follows results filed as active; ? = inconclusive; · = no result shown.

SMILES	MITF inh	NOMO-1 viab	Shh pathway inh
Cc1ccc(C)c(NC(=O)CSc2nc(-c3ccccc3)cc(C(F)(F)F)n2)c1	-2	27	·
CCOc1cccc2c(C)nc(Nc3nc4c(c(=O)[nH]3)CCCC4)nc12	37	121*	·
CCc1ccc2c(c1)=C(c1[nH]c(=S)[nH]c1O)C(=O)N=2	29	27	-28
C[C@@H]1CCCCO[C@H](CN(C)C(=O)Nc2cccc3ccccc23)[C@@H](C)CN([C@H](C)CO)C(=O)c2cc(NS(=O)(=O)c3ccc(F)cc3)ccc2O1	22	94*	22
COc1ccc(C)cc1NC(=O)CSc1nc(C)cc(-c2ccccc2)n1	1	38	·
O=C(CSc1nnc(-c2ccccc2Cl)o1)c1cc2ccccc2oc1=O	-8	23	·
CCn1ccc(CNC(=O)Nc2ccc(Cl)cc2Cl)n1	-16	24	·
C=CCNc1sc(N)c(C#N)c1C(=O)c1ccc(Br)s1	0	-27	-10
CC(Oc1ccccc1)C(=O)Nc1cccc(-c2nnc(-c3ccccc3)o2)c1 (stereo unspecified)	-35	26	·
CCOc1ccc(-c2nnc(SCC(=O)c3ccccc3N)n2C)cc1	-39	22	·
C[C@H](CO)N1C[C@H](C)[C@H](CN(C)S(=O)(=O)c2ccc(F)cc2)Oc2ccc(NC(=O)Nc3ccc4c(c3)OCO4)cc2CC1=O	28	126*	-55
C[C@@H]1CN([C@@H](C)CO)C(=O)Cc2cc(NC(=O)Nc3ccc(F)cc3)ccc2O[C@@H]1CN(C)CC1CCCCC1	0	81*	15
CN(C)c1ccc(C(=C2C=CC(=[N+](C)C)C=C2)c2ccc(N(C)C)cc2)cc1	109*	112*	97*
C[C@H]1CN([C@@H](C)CO)C(=O)c2cccc(NC(=O)Nc3ccc(C(F)(F)F)cc3)c2O[C@H]1CN(C)S(=O)(=O)c1cccs1	14	91*	-9
CC1CCc2c(sc3ncnc(SCC(=O)NC4CCCCC4)c23)C1 (stereo unspecified)	1	16	·
C[C@H](CO)N1C[C@H](C)[C@H](CN(C)Cc2ccc(C(=O)Nc3ccccc3N)cc2)Oc2c(NC(=O)Nc3ccc4c(c3)OCO4)cccc2C1=O	7	?	·
COc1cccc(C(=O)c2oc3ccccc3c2NC(=O)CCc2ccccc2)c1	-32	1	·
Cc1cc(C)c(NC(=O)CN(c2cccc(Cl)c2C)S(C)(=O)=O)c(C)c1	13	-4	·
Cc1cc(NS(=O)(=O)c2ccc(NS(=O)(=O)c3cccs3)cc2)nc(C)n1	-23	2	·
C[C@H](CO)N1C[C@H](C)[C@H](CN(C)C(=O)Nc2ccc(C(F)(F)F)cc2)Oc2ccc(NC(=O)Nc3cccc4ccccc34)cc2CC1=O	19	46	5
COc1c(Cc2ccccc2O)c(O)c(Cc2ccccc2O)c(O)c1C(=O)CCc1ccccc1	91*	106*	89*
CCC[C@@H](O)[C@H](O)[C@@H]1CC(OC)=CC(=O)O1	-1	1	-19
COc1cc(CNC2CCCC2)cc(I)c1OCC(N)=O	-22	22	·
C[C@H](CO)N1C[C@H](C)[C@H](CN(C)Cc2ccc(C(=O)Nc3ccccc3N)cc2)Oc2ccc(NS(C)(=O)=O)cc2CC1=O	15	129*	·
C[C@@H]1CN([C@H](C)CO)C(=O)c2cccc(NC(=O)c3nc4ccccc4s3)c2O[C@H]1CN(C)Cc1ccc(-c2ccccc2)cc1	15	53	-3
SMILES	MITF inh	NOMO-1 viab	Shh pathway inh
C[C@@H]1CN([C@@H](C)CO)C(=O)c2cccc(NC(=O)Nc3ccc(C(F)(F)F)cc3)c2O[C@H]1CN(C)Cc1ccc(Cl)c(Cl)c1	32	107*	-43
O=C(CSc1ccccn1)Nc1ccc(Cl)cc1	-104	-4	·
Nc1c2c(nc3ccccc13)CCCC2	0	12	-18
C[C@H](CO)N1C[C@H](C)[C@H](CN(C)Cc2ccc(Cl)c(Cl)c2)Oc2ccc(NC(=O)Nc3ccccc3)cc2C1=O	17	113*	19
CC/C=C\C=C1\C(=O)C=CC1CCCCCCCC(=O)O (stereo unspecified)	·	·	49
COc1ccc(CCC(=O)CCc2ccc(OC)cc2)cc1	-12	16	-33
CC(C(=O)Nc1ccccc1-c1ccccc1)N(c1ccccc1)S(C)(=O)=O (stereo unspecified)	-9	14	·
CCOC(=O)/C(=C\Nc1ccc(F)c(Cl)c1)S(=O)(=O)c1ccc(Cl)cc1	-1	39	·
C[C@H](CO)N1C[C@H](C)[C@H](CN(C)Cc2ccc(Oc3ccccc3)cc2)Oc2ccc(NC(=O)CCCCCC(=O)Nc3ccccc3N)cc2CC1=O	63	140*	·
Cc1ccc(S(=O)(=O)N(C)C[C@H]2Oc3c(NC(=O)Nc4ccccc4)cccc3C(=O)N([C@H](C)CO)C[C@H]2C)cc1	-10	3	32
C[C@@H]1CN([C@H](C)CO)C(=O)c2cccc(NC(=O)C3CC3)c2O[C@@H]1CN(C)Cc1ccc(C(F)(F)F)cc1	-3	-1	-35
CCC(Sc1nnnn1-c1ccccc1)C(=O)Nc1sc2c(c1C#N)CCCC2 (stereo unspecified)	16	4	68*
Cn1c(SCC(=O)c2ccc([N+](=O)[O-])cc2)nnc1-c1cc2ccccc2cc1O	40	48	·
COc1ccc(OC)c(CCCCc2cc(OC)ccc2OC)c1	-12	15	2
Cc1nc(SCC(=O)N(c2ccccc2)c2ccccc2)n[nH]1	11	-6	·
CC1CCc2c(sc3ncnc(SCCOc4ccccc4)c23)C1 (stereo unspecified)	-50	-13	·
CCc1ccccc1N(CC(=O)NC)S(C)(=O)=O	-10	17	·
c1ccc2c(c1)OCC(c1nn3c(Cn4cnc5ccccc54)nnc3s1)O2 (stereo unspecified)	43	42	·
CCCC(=O)n1nc(-c2ccc(Cl)cc2)nc1NCc1ccco1	-46	70	·
C[C@H]1CN([C@@H](C)CO)C(=O)Cc2cc(NC(=O)Nc3ccc(F)cc3)ccc2O[C@@H]1CN(C)CC1CCCCC1	10	99*	7
O=S(=O)(c1cccc2c(Cl)cccc12)N1CCCNCC1	-10	90*	37
Cc1ccc(N(CC(=O)Nc2cc(Cl)ccc2C)S(C)(=O)=O)cc1C	-11	5	·
C[C@H](CO)N1C[C@H](C)[C@H](CN(C)Cc2ccccc2)Oc2c(NC(=O)Nc3ccc(C(F)(F)F)cc3)cccc2C1=O	-1	74	22
C[C@H](CO)N1C[C@H](C)[C@@H](CN(C)S(=O)(=O)c2ccc(Cl)cc2)Oc2c(NC(=O)Nc3ccccc3)cccc2C1=O	-14	53	-88
COC(=O)c1ccc(CSc2n[nH]c(-c3ccccc3OC)n2)o1	25	114*	·
C[C@H]1CN([C@@H](C)CO)C(=O)c2cccc(NC(=O)Nc3ccccc3)c2O[C@@H]1CN(C)Cc1ccccc1	-15	36	-22
C[C@@H]1CN([C@H](C)CO)C(=O)Cc2cc(NC(=O)Nc3ccc(C(F)(F)F)cc3)ccc2O[C@H]1CN(C)Cc1ccncc1	-32	-7	-2
C[C@H](CO)N1C[C@H](C)[C@@H](CN(C)Cc2ccc(C(F)(F)F)cc2)Oc2c(NC(=O)c3ccc(-c4nccs4)cc3)cccc2C1=O	67	115*	?
CC(NC(=O)COc1ccccc1C(C)(C)C)c1ccccc1 (stereo unspecified)	13	115*	35
